Measurements from PubChem BioAssay AID1159580 (chemical genetic matrix, 2015).
“And” between values parts separate entries of the source, which are not always exact repeats. Identical values can stand only once. The whole screen tested about 5,500 compounds, of which about 2,000 (36%) were called active. Inconclusive results (about 18%) are left out. Rule as the data show it: active = normalized growth mostly below about 0.91 (no sharp cut-off); inconclusive = no clear call, values can overlap the other calls; inactive = mostly above about 0.92. This is one part of the list.

Test: chemical genetic growth profiling, strain panel (AID 1159580);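 also: tested at 20 µM; growth read once vehicle control cultures reached saturation at 30 °C; 1 = growth at the plate median or of vehicle wells; lower values mean less growth of the strain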
Settings: S. cerevisiae deletion strains, growth OD

Measured: normalized growth

CCCCC[C@H](CC(=O)NO)C(=O)N[C@H](C(=O)N1CCC[C@H]1CO)C(C)C
inactive: locus YAL013W, strain DEP1, hits give low values 0.979 | locus YAL021C, strain ccr4, hits give low values 1.02 | locus YAL026C, strain drs2, hits give low values 1.01 | locus YAL030W, strain snc1, hits give low values 1 | locus YBL061C, strain skt5, hits give low values 1.01 | locus YBR009C, strain hhf1, hits give low values 1.02 | locus YBR021W, strain FUR4, hits give low values 1.04 | locus YBR023C, strain chs3, hits give low values 1.01 | locus YBR171W, strain sec66, hits give low values 1.02 | locus YBR229C, strain ROT2, hits give low values 1 | locus YBR231C, strain swc5, hits give low values 1.02 | locus YBR279W, strain paf1, hits give low values 1.02 | locus YCL011C, strain gbp2, hits give low values 1.01 | locus YCL016C, strain dcc1, hits give low values 1.01 | locus YCL029C, strain bik1, hits give low values 1.02 | locus YCL061C, strain MRC1, hits give low values 1.01 | locus YCL069W, strain vba3, hits give low values 1.01 | locus YCR088W, strain abp1, hits give low values 1.01 | locus YDL005C, strain med2, hits give low values 1.02 | locus YDL035C, strain GPR1, hits give low values 0.989 | locus YDL040C, strain nat1, hits give low values 1.02 | locus YDL074C, strain BRE1, hits give low values 1.02 | locus YDL101C, strain DUN1, hits give low values 1.02 | locus YDL185W, strain tfp1, hits give low values 1.01 | locus YDL192W, strain arf1, hits give low values 1.02 | locus YDR001C, strain nth1, hits give low values 1.01 | locus YDR069C, strain doa4, hits give low values 1.03 | locus YDR101C, strain arx1, hits give low values 1.03 | locus YDR137W, strain rgp1, hits give low values 0.972 | locus YDR150W, strain NUM1, hits give low values 1.02 | locus YDR159W, strain sac3, hits give low values 1.03 | locus YDR162C, strain NBP2, hits give low values 0.988 | locus YDR195W, strain ref2 1 | locus YDR297W, strain sur2, hits give low values 1.02 | locus YDR318W, strain mcm21, hits give low values 1.01 | locus YDR334W, strain swr1, hits give low values 1.01 | locus YDR335W, strain msn5, hits give low values 1.02 | locus YDR388W, hits give low values 1.02 | locus YDR392W, strain spt3, hits give low values 1.04 | locus YDR502C, strain sam2, hits give low values 1 | locus YEL003W, strain gim4, hits give low values 1.02 | locus YEL037C, strain rad23, hits give low values 1 | locus YEL061C, strain CIN8 (second series), hits give low values 1.01 | locus YEL061C, strain CIN8, hits give low values 1.01 | locus YER015W, strain faa2, hits give low values 1.02 | locus YER016W, strain bim1, hits give low values 1.01 | locus YER110C, hits give low values 1.03 | locus YER111C, strain swi4, hits give low values 1.02 | locus YER155C, strain BEM2 (second series), hits give low values 1.02 | locus YER155C, strain BEM2, hits give low values 1.01 | locus YER167W, strain BCK2, hits give low values 0.999 | locus YFR010W, strain ubp6, hits give low values 1.01 | locus YGL078C, strain dbp3, hits give low values 1.02 | locus YGL086W, strain mad1, hits give low values 1.01 | locus YGL167C, strain pmr1, hits give low values 1.01 | locus YGL173C, strain kem1, hits give low values 1.03 | locus YGL227W, strain vid30, hits give low values 1.02 | locus YGL240W, strain doc1, hits give low values 1.03 | locus YGL248W, strain PDE1, hits give low values 1.02 | locus YGL253W, strain hxk2, hits give low values 1.01 | locus YGR078C, strain PAC10, hits give low values 1.01 | locus YGR135W, strain pre9, hits give low values 1.01 | locus YGR252W, strain gcn5, hits give low values 1.02 | locus YHR013C, strain ard1, hits give low values 1.03 | locus YHR027C, strain rpn1, hits give low values 1.02 | locus YHR030C, strain SLT2, hits give low values 1.01 and 0.992 | locus YHR079C, strain IRE1 (second series), hits give low values 1.03 | locus YHR079C, strain IRE1, hits give low values 0.973 | locus YHR094C, strain hxt1, hits give low values 1.01 | locus YHR129C, strain ARP1, hits give low values 1.02 | locus YHR142W, strain chs7, hits give low values 1.01 | locus YHR200W, strain rpn10, hits give low values 1.01 | locus YIL066C, strain RNR3, hits give low values 0.999 | locus YIL073C, strain SPO22, hits give low values 1.06 | locus YIL125W, strain kgd1, hits give low values 1.02 | locus YIR030C, strain dcg1, hits give low values 1.02 | locus YJL092W, strain hpr5, hits give low values 1.01 | locus YJL095W, strain BCK1 (second series), hits give low values 1.02 | locus YJL095W, strain BCK1, hits give low values 1.02 and 0.977 | locus YJL115W, strain asf1, hits give low values 1 | locus YJL129C, strain trk1, hits give low values 1.03 | locus YJL134W, strain LCB3, hits give low values 1.01 | locus YJL154C, strain vps35, hits give low values 1 | locus YJL164C, strain tpk1, hits give low values 1.03 | locus YJL166W, strain qcr8, hits give low values 1.02 | locus YJL168C, strain set2, hits give low values 1.01 | locus YJL187C, strain SWE1 (second series), hits give low values 1.04 | locus YJL187C, strain SWE1, hits give low values 1.02
